Composite z-score and z-score data for five compounds are collected here from PubChem BioAssay.

Assay [1] can be described thus: small molecules captured by biotinylated probe aFSTL3 – biochemical, small-molecule microarray, fluorescence 635/667, stem cell growth factor project, primary screen (AID 1064).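 Further: measures binding of the biotinylated anti-FSTL3 antibody to printed compounds.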 The conditions noted are these: higher = more signal.
Assay [2] in a line: binders from COS7 lysate, DM2A8 probe, primary screen, torsin A project, cell lysate, small-molecule microarray, fluorescence 635/667 (AID 1065). The conditions noted are these: higher = more signal, COS7 lysate expressing mutant human TOR1A.
Assay [3] can be described thus: small molecules captured by biotinylated probe aFGF2 – biochemical, small-molecule microarray, fluorescence 635/667, stem cell growth factor project, primary screen (AID 1067).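 Further: measures binding of biotinylated aFGF2 protein to printed compounds on slides; z-score merges feature fluorescence and signal-to-noise across triplicate slides.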 The conditions noted are these: higher = more signal.
Assay [4] in a line: small molecules captured by biotinylated probe aFGF10 – biochemical, small-molecule microarray, fluorescence 635/667, stem cell growth factor project, primary screen (AID 1071).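 Further: score merges 667 nm spot intensity and signal to noise from triplicate slides.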 Conditions: higher = more signal.
Assay [5] deals with Neurogenic locus notch homolog protein 2 (Homo sapiens) (UniProt Q04721). The assay is described as follows: small molecules binding Notch2 protein – biochemical, small-molecule microarray, 635 nm fluorescence, stem cell growth factors, primary screen (AID 1073). The conditions noted are these: higher = more signal.
For assay [6], the target named is Pro-neuregulin-1, membrane-bound isoform (Homo sapiens) (UniProt Q02297). The assay is described as follows: small molecules binding neuregulin-1 protein – biochemical, small-molecule microarray, fluorescence 635/667, psychiatric disease protein project, primary screen (AID 1075).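 Further: score combines 667 nm spot fluorescence with signal to noise.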 The conditions noted are these: NRG1 binding, 635 nm fluorescence, higher = more signal.

For assay [7], the system named is Neuregulin-1 EGF-like domain. Description: small molecules binding NRG1 EGF domain – biochemical, small-molecule microarray, 635 nm fluorescence, primary screen (AID 1081).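 Further: binding of the protein to compounds printed on small-molecule microarray slides.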 Conditions: higher = more signal.
Assay [8] can be described thus: FRG1 expression reporter modulators in myotubes – cell-based, C2C12 myotubes, firefly/Renilla luciferase, luminescence, FRG1 inhibition for FSHD, primary screen (AID 1084). The conditions noted are these: FRG1 promoter luciferase, higher = more signal, called active from +8 up or from −8 down.
Assay [9] in a line: small molecules captured by biotinylated probe aFST – biochemical, small-molecule microarray, fluorescence 635/667, stem cell growth factor project, primary screen (AID 1086).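 Further: score merges 667 nm fluorescence with signal-to-noise of each printed compound spot.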 Conditions: higher = more signal.
A short description of assay [10]: binders of probe aHhip on microarray, primary screen, stem cell growth factor project, biochemical, small-molecule microarray, fluorescence 635/667 (AID 1087).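 Further: score merges spot fluorescence at 667nm with spot signal to noise ratio.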 The conditions noted are these: higher = more signal.
In assay [11] the test system is PRMT1 (protein arginine N-methyltransferase 1). The assay is described as follows: small molecules binding arginine methyltransferase PRMT1 – biochemical, small-molecule microarray, 635 nm fluorescence, primary screen (AID 1088).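 Further: binding of Prmt1 protein to compounds spotted on small-molecule microarray slides.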 Conditions: higher = more signal.
A short description of assay [12]: growth effects on S. cerevisiae YJM789 – YJM789 clinical isolate, OD600, 24 h, basal, primary screen (AID 1089).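 Further: growth of clinical yeast isolate S. cerevisiae YJM 789 seeded 1000 cells per well; test concentration not given here.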 Conditions: higher = more signal, called active from +8 up or from −8 down.
The nature of assay [13]: S. pombe growth modifiers, basal conditions – strain 972, OD600, 24 h, no modulator, primary screen (AID 1090).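 Further: basal condition with compound alone and no growth modifier present; test concentration not given here.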 The conditions noted are these: S. pombe 972 growth, higher = more signal, called active from +8 up or from −8 down.
Assay [14] is described as follows: budding yeast growth modifiers under rapamycin – strain BY4716, OD600, 96 h, primary screen (AID 1091). Further: test concentration not given here. Conditions: S. cerevisiae BY4716 + rapamycin, higher = more signal, called active from +8 up or from −8 down.
The target in assay [15] is Torsin-1A-interacting protein 2 (Homo sapiens) (UniProt Q8NFQ8). The assay is described as follows: small molecules binding lysate-expressed LULL1 – cell lysate, human LULL1 lysate, 635/667 nm fluorescence, primary screen (AID 1092).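 Further: probe is lysate of COS7 cells overexpressing human LULL1; score merges per-feature 667 nm fluorescence with signal-to-noise.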 Conditions: small-molecule microarray, hLULL1 lysate binding, 635 nm fluorescence; higher = more signal.
The nature of assay [16]: optical density change of DRC41 E. coli – strain DRC41, OD650, 24 h, E. coli filamentation project, primary screen (AID 1093).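 Further: MC1000 strain lacking acrAB efflux and sulA so SOS filamentation is blocked; test concentration not given here.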 The conditions noted are these: E. coli DRC41 growth, higher = more signal, called active from +8 up or from −8 down.
A short description of assay [17]: probe aLefty2 binding to arrayed compounds – biochemical, biotinylated probe, 635/667 nm fluorescence, primary screen (AID 1094).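 Further: score merges spot fluorescence near 667 nm with spot signal-to-noise ratio.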 The conditions noted are these: small-molecule microarray, higher = more signal.
In assay [18] the test system is Noggin (protein binding on small-molecule microarray). Description: small molecules binding Noggin protein – biochemical, 635/667 nm fluorescence, primary screen (AID 1095).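 Further: score merges 667 nm feature fluorescence with signal to noise over triplicate slides.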 Conditions: 635 nm fluorescence, higher = more signal.
The target of assay [19] is Neurogenic locus notch homolog protein 3 (Homo sapiens) (UniProt Q9UM47). The assay is described as follows: small molecules binding NOTCH3 protein – biochemical, 635/667 nm fluorescence, primary screen (AID 1096). Conditions: small-molecule microarray, 635 nm fluorescence, higher = more signal.
A short description of assay [20]: probe aEGFR binding to arrayed compounds – biochemical, biotinylated probe, 635/667 nm fluorescence, primary screen (AID 1097).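 Further: probe is a biotinylated anti-EGFR antibody binding compounds printed on slides; score combines fluorescence near 667 nm and signal to noise of each spot.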 Conditions: small-molecule microarray, higher = more signal.

Activity calls are given as the source filed them.

Chain of Neurogenic locus notch homolog protein 2 (Homo sapiens) (Q04721 whole entry, looked up, canonical isoform): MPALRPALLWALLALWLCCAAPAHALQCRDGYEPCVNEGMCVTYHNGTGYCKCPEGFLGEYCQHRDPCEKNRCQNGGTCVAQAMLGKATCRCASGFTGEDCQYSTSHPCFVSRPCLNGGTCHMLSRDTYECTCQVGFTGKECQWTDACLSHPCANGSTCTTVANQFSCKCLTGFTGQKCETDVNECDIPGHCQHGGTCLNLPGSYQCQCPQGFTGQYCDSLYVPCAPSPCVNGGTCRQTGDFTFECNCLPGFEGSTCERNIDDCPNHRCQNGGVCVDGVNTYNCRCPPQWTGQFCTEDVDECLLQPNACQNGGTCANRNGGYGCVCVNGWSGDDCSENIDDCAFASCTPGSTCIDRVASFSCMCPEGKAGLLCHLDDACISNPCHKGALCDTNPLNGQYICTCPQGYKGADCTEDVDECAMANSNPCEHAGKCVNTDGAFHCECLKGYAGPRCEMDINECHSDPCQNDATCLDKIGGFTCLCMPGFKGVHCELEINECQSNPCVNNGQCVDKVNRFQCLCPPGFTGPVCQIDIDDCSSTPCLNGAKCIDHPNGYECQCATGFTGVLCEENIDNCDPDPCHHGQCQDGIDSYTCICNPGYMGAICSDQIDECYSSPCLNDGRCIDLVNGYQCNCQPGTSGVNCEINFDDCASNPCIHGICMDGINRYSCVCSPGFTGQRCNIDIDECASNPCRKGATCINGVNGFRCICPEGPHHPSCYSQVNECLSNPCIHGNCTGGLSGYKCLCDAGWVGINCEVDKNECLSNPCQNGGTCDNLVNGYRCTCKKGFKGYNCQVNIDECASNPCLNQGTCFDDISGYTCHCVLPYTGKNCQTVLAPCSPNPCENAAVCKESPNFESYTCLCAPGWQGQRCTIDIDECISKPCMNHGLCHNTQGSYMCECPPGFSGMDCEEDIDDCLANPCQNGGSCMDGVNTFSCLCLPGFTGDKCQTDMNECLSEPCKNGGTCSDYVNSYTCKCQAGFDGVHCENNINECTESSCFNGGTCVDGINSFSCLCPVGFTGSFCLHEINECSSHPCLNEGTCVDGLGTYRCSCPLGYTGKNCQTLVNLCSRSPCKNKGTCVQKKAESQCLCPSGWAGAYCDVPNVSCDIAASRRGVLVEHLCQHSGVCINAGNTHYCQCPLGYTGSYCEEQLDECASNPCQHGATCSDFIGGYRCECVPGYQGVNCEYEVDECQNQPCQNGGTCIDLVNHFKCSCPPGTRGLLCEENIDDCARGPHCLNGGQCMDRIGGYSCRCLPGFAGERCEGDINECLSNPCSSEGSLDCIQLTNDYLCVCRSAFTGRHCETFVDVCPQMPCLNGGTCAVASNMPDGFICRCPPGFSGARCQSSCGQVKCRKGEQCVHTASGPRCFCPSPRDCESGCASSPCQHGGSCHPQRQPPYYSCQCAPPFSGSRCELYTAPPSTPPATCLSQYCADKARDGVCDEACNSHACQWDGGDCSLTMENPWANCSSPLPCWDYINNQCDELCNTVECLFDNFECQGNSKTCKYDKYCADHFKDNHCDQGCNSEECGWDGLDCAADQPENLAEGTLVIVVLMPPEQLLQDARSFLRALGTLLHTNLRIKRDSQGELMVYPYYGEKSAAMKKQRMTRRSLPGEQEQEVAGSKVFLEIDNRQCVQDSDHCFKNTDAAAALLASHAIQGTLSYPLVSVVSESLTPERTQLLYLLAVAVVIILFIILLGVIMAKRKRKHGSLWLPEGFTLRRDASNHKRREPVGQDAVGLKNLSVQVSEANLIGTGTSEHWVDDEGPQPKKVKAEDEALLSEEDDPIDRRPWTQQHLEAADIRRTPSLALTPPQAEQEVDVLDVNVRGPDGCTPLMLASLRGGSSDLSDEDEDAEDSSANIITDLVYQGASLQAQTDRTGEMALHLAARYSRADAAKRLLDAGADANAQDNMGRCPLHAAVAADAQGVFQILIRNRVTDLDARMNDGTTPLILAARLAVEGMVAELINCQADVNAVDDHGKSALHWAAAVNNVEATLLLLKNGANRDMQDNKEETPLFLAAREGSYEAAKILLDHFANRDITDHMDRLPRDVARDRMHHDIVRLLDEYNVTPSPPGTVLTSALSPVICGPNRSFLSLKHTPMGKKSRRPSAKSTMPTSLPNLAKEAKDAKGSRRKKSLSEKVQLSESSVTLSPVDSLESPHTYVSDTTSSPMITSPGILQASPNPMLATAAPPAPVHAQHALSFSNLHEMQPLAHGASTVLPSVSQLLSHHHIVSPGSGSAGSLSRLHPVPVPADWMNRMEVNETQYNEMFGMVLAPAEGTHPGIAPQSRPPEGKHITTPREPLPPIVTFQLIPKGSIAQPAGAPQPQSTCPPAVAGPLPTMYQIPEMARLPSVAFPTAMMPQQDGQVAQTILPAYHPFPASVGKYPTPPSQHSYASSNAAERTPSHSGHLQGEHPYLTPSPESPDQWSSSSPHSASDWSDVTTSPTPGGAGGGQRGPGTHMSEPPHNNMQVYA
Chain of Pro-neuregulin-1, membrane-bound isoform (Homo sapiens) (Q02297 whole entry, looked up, canonical isoform): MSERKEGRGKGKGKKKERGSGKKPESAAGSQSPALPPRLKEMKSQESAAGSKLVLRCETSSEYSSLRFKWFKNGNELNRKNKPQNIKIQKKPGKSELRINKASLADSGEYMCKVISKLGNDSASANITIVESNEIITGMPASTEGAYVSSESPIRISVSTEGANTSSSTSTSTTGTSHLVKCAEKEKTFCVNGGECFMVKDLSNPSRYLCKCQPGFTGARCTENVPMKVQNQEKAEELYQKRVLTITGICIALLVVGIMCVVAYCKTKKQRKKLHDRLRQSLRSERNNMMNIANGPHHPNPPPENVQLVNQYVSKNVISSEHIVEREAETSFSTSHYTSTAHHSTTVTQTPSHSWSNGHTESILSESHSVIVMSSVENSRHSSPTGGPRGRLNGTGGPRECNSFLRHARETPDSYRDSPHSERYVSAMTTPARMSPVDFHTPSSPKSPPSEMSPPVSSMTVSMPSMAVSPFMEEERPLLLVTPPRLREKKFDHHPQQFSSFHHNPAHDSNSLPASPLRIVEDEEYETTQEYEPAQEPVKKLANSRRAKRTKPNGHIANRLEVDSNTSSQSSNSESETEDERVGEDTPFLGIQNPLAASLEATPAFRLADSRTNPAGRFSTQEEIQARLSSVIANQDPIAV
Chain of Torsin-1A-interacting protein 2 (Homo sapiens) (Q8NFQ8 whole entry, looked up): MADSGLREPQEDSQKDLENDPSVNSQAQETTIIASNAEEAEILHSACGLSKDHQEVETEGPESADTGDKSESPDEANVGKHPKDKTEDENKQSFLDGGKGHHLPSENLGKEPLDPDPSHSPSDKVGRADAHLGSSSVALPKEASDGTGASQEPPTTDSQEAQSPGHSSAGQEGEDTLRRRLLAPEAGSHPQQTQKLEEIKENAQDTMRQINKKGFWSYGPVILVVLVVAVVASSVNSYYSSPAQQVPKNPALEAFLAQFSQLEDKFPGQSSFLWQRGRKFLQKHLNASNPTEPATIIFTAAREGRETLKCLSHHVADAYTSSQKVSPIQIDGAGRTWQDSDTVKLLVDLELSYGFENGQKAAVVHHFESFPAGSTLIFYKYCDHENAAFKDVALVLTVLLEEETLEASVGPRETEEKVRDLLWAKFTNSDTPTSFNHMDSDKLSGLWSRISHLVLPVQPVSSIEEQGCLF

For `O=C1[C@H]2[C@H]3[C@H](O)[C@H](O)CC(=NOCc4ccccc4)[C@@H]3CC[C@H]2C(=O)N1c1cccc(Oc2ccccc2)c1`, the composite z-score in assay [1] is -0.556; in [2] it was 0.101; in assay [3], -0.0579; in [4] it was 0.554; in [5] it was 0.359; in assay [6], 1.48. The composite z-score in assay [7] is 0.988; in [9], 0.529; in assay [10], 0.141; in [11], 1.35; in assay [15] it was 1.6; in [17], 0.266. The figures for the composite z-score in [18], in assay [19] and in assay [20] were 0.889, 0.64 and -0.0967, respectively. The z-score in assay [8] was -0.441 (inactive); in [12], 0.663 (inactive); in assay [13], 0.277 (inactive); in [14] it was -0.349 (inactive); in [16], 0.589 (inactive).

On to `COCOc1ccc(Br)cc1C(=O)C=Cc1ccc2c(c1)OCO2`, for which the composite z-score is -0.289 in [1]; 0.738 in assay [2]; -0.0878 in assay [3]; 0.313 in [4]; 0.315 in assay [5]; -0.302 in assay [6]. Also, the composite z-score in assay [7] was -0.645; in assay [9], 0.13; in assay [10], -0.226; in assay [11], 0.253; in [15] it was -0.57; in [17] it was -0.16. The results for the composite z-score in assay [18], in [19] and in [20] were 0.698, 0.0871 and -0.0834, respectively. The z-score in assay [8] is -2.06 (inactive); in [12], -0.827 (inactive); in assay [13], -7.01 (inactive); in assay [14], 32.1 (active); in assay [16], 0.368 (inactive).

On to `CC(C)CON=C1C[C@@H](O)[C@@H](O)[C@@H]2[C@@H]3C(=O)N([C@@H](C)c4ccccc4)C(=O)[C@@H]3CC[C@@H]12`, for which the composite z-score in assay [1] was 0.083; in assay [2], 0.114; in assay [3] it was -0.145; in assay [4], 0.107; in assay [5], 0.309; in [6], -0.104. In addition, the composite z-score in assay [7] was -0.546; in assay [9], 0.624; in assay [10], 0.0373; in [11], -0.413; in [15], 0.246; in assay [17], 0.224. The composite z-score in [18] is 0.347; in [19], 0.114; in assay [20] it was -0.0286. The z-score in assay [8] is 0.431 (inactive); in assay [12], 0.281 (inactive); in assay [13] it was 0.603 (inactive); in assay [14] it was -0.188 (inactive); in assay [16], 0.3 (inactive).

For the compound `CC(C)=CCCC(C)=CCON=C1C[C@@H](O)[C@@H](O)[C@@H]2[C@@H]3C(=O)N(C4CCCCC4)C(=O)[C@@H]3CC[C@H]12`, the composite z-score in assay [1] was -0.317; in assay [2], 0.396; in assay [3], -0.0725; in assay [4], 0.548; in [5], 0.535; in assay [6], 0.475. For the same compound, the composite z-score is 0.255 in assay [7]; 0.53 in assay [9]; 0.408 in assay [10]; 1.52 in assay [11]; 0.341 in assay [15]; -0.0575 in assay [17]. For the same compound, the composite z-score turned out to be 1.07 in assay [18], 0.789 in [19] and 0.0065 in assay [20]. Further, the z-score in [8] was 0.0864 (inactive); in assay [12], 0.194 (inactive); in assay [13], -0.312 (inactive); in assay [14], -0.382 (inactive); in assay [16], 0.474 (inactive).

In the case of `CC(CCN1CCc2nc(-c3ccccc3)c(-c3ccccc3)cc2C1)=NO[C@H](C)c1cn([C@H](CO)Cc2ccccc2)nn1`, the composite z-score in assay [1] was -0.11; in assay [2], 0.575; in assay [3], -0.0569; in assay [4] it was -0.332; in assay [5] it was -0.54; in [6], 0.164. The composite z-score in [7] was 0.299; in assay [9], -0.125; in assay [10], -0.13; in assay [11], 0.485; in assay [15], 0.381; in [17], 0.0272. Moreover, the composite z-score in assay [18] is 0.622; in assay [19] it was -0.0395; in assay [20] it was -0.122. The z-score is -0.327 (inactive) in [8]; -0.0115 (inactive) in assay [12]; -0.989 (inactive) in assay [13]; -4.22 (inactive) in assay [14]; 0.561 (inactive) in [16].
